Results from PubChem BioAssay AID1159580 (chemical genetic matrix, 2015).
“And” between values parts separate entries of the source, which are not always exact repeats. Equal values may be shown once. Hit rate of the full screen: of about 5,500 compounds, about 2,000 (36%) were called active. About 18% were inconclusive and are not listed. Cut-off read from the data, not from the text of the source: active = normalized growth mostly below about 0.91 (no sharp cut-off); inconclusive = no clear call, values can overlap the other calls; inactive = mostly above about 0.92. The list shows a part of the results.

Experiment: chemical genetic growth profiling, strain panel (AID 1159580);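 note: tested at 20 µM; growth read once vehicle control cultures reached saturation at 30 °C; 1 = growth at the plate median or of vehicle wells; lower values mean less growth of the strain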
Settings: S. cerevisiae deletion strains, growth OD

Measured: normalized growth

CC12CCC(CC1)C(C)(C)O2
inactive: locus YAL013W, strain DEP1, stronger effect = lower value 1 | locus YAL021C, strain ccr4, stronger effect = lower value 0.963 | locus YAL026C, strain drs2, stronger effect = lower value 0.973 | locus YAL030W, strain snc1, stronger effect = lower value 0.998 | locus YBL061C, strain skt5, stronger effect = lower value 0.967 | locus YBR009C, strain hhf1, stronger effect = lower value 0.994 | locus YBR021W, strain FUR4, stronger effect = lower value 1.02 | locus YBR023C, strain chs3, stronger effect = lower value 0.974 | locus YBR171W, strain sec66, stronger effect = lower value 0.966 | locus YBR229C, strain ROT2, stronger effect = lower value 1 | locus YBR231C, strain swc5, stronger effect = lower value 1.02 | locus YBR279W, strain paf1, stronger effect = lower value 0.988 | locus YCL011C, strain gbp2, stronger effect = lower value 0.974 | locus YCL016C, strain dcc1, stronger effect = lower value 0.986 | locus YCL029C, strain bik1, stronger effect = lower value 1.01 | locus YCL061C, strain MRC1, stronger effect = lower value 0.968 | locus YCL069W, strain vba3, stronger effect = lower value 0.977 | locus YCR088W, strain abp1, stronger effect = lower value 0.985 | locus YDL005C, strain med2, stronger effect = lower value 0.975 | locus YDL035C, strain GPR1, stronger effect = lower value 0.999 | locus YDL040C, strain nat1, stronger effect = lower value 0.997 | locus YDL074C, strain BRE1, stronger effect = lower value 1.02 | locus YDL101C, strain DUN1, stronger effect = lower value 1 | locus YDL185W, strain tfp1, stronger effect = lower value 1.01 | locus YDL192W, strain arf1, stronger effect = lower value 1.02 | locus YDR001C, strain nth1, stronger effect = lower value 0.995 | locus YDR069C, strain doa4, stronger effect = lower value 0.966 | locus YDR101C, strain arx1, stronger effect = lower value 0.996 | locus YDR137W, strain rgp1, stronger effect = lower value 1.04 | locus YDR150W, strain NUM1, stronger effect = lower value 1 | locus YDR159W, strain sac3, stronger effect = lower value 1.01 | locus YDR162C, strain NBP2, stronger effect = lower value 0.978 | locus YDR195W, strain ref2 0.982 | locus YDR297W, strain sur2, stronger effect = lower value 0.985 | locus YDR318W, strain mcm21, stronger effect = lower value 1.02 | locus YDR334W, strain swr1, stronger effect = lower value 0.974 | locus YDR335W, strain msn5, stronger effect = lower value 0.985 | locus YDR388W, stronger effect = lower value 1.02 | locus YDR392W, strain spt3, stronger effect = lower value 0.935 | locus YDR502C, strain sam2, stronger effect = lower value 1.01 | locus YEL003W, strain gim4, stronger effect = lower value 0.989 | locus YEL037C, strain rad23, stronger effect = lower value 0.97 | locus YEL061C, strain CIN8 (second series), stronger effect = lower value 0.98 | locus YEL061C, strain CIN8, stronger effect = lower value 1 | locus YER015W, strain faa2, stronger effect = lower value 0.979 | locus YER016W, strain bim1, stronger effect = lower value 0.992 | locus YER110C, stronger effect = lower value 1.02 | locus YER111C, strain swi4, stronger effect = lower value 0.97 | locus YER155C, strain BEM2 (second series), stronger effect = lower value 0.977 | locus YER155C, strain BEM2, stronger effect = lower value 1.01 | locus YER167W, strain BCK2, stronger effect = lower value 1 | locus YFR010W, strain ubp6, stronger effect = lower value 0.967 | locus YGL078C, strain dbp3, stronger effect = lower value 1.03 | locus YGL086W, strain mad1, stronger effect = lower value 0.986 | locus YGL167C, strain pmr1, stronger effect = lower value 0.979 | locus YGL173C, strain kem1, stronger effect = lower value 0.971 | locus YGL227W, strain vid30, stronger effect = lower value 0.986 | locus YGL240W, strain doc1, stronger effect = lower value 0.997 | locus YGL248W, strain PDE1, stronger effect = lower value 1.01 | locus YGL253W, strain hxk2, stronger effect = lower value 0.963 | locus YGR078C, strain PAC10, stronger effect = lower value 1 | locus YGR135W, strain pre9, stronger effect = lower value 1.06 | locus YGR229C, strain SMI1, stronger effect = lower value 0.999 | locus YGR252W, strain gcn5, stronger effect = lower value 1.04 | locus YHR013C, strain ard1, stronger effect = lower value 0.967 | locus YHR027C, strain rpn1, stronger effect = lower value 0.984 | locus YHR030C, strain SLT2, stronger effect = lower value 1.01 and 0.978 | locus YHR079C, strain IRE1 (second series), stronger effect = lower value 1.01 | locus YHR079C, strain IRE1, stronger effect = lower value 0.993 | locus YHR094C, strain hxt1, stronger effect = lower value 1.02 | locus YHR129C, strain ARP1, stronger effect = lower value 1.01 | locus YHR142W, strain chs7, stronger effect = lower value 0.979 | locus YHR200W, strain rpn10, stronger effect = lower value 1.01 | locus YIL066C, strain RNR3, stronger effect = lower value 0.998 | locus YIL073C, strain SPO22, stronger effect = lower value 1 | locus YIL125W, strain kgd1, stronger effect = lower value 1.02 | locus YIR030C, strain dcg1, stronger effect = lower value 1.03 | locus YJL092W, strain hpr5, stronger effect = lower value 0.954 | locus YJL095W, strain BCK1 (second series), stronger effect = lower value 0.97 | locus YJL095W, strain BCK1, stronger effect = lower value 1.03 and 0.991 | locus YJL115W, strain asf1, stronger effect = lower value 0.982 | locus YJL129C, strain trk1, stronger effect = lower value 0.966 | locus YJL134W, strain LCB3, stronger effect = lower value 1 | locus YJL154C, strain vps35, stronger effect = lower value 0.984 | locus YJL164C, strain tpk1, stronger effect = lower value 0.988 | locus YJL166W, strain qcr8, stronger effect = lower value 0.996 | locus YJL168C, strain set2, stronger effect = lower value 1.04
